# Target: C1orf106
# Test: pooled miR-30 sensor sort-seq; sequence = guide strand
# Conditions: shRNA
# Also: reference of the scale not given here.
row,Sequence,sensor-assay potency score (higher = more potent)
1,TTATTGAAGTATTTAGCACTAA,-0.34
2,TAGAACCAGAGCACAGAGCGTT,-0.706
3,TATTGAAGTATTTAGCACTAAA,-0.989
4,TAAAACATAATCATATCACAGG,-0.615
5,TAGCTGAGGACACAGCCACTTG,-1.67
6,TAAGCCGCTCCGATCCTGCGGC,-0.585
7,TTCAGGTACAAAGACTTGCACA,-0.854
8,TTGTAAGCCGCTCCGATCCTGC,-0.983
9,TTCTCCTCCAGGCACAGCCGAC,-1.78

# Target: C1orf109
# Test: as above
# Conditions: shRNA
row,Sequence,sensor-assay potency score (higher = more potent)
1,TTGAAAAATATCTATACCCTTT,-0.465
2,TTTCTCTTCAGGTACGACTTTC,-0.727
3,TATGTATCGATGATAGCACGTT,0.283
4,TATCTTGTACAAGATCCTGGTG,-0.3
5,TTTTTAAAAAAAGACAACCTAA,-0.867
6,TTCTTTAGAAACATCAGGGTTC,0.139
7,ATCTTGTACAAGATCCTGGTGT,-0.231
8,TTTAGGTCCACAATAGAGGAAA,-1.1
9,TAGATGAAGGCAGCAGACCTTG,-1.04
10,TTATTAATAATAGTTATCTGGT,0.0251
11,TGACAAAAGACACAAAACCAGG,-1.47
12,TAAATAGACACTGAAAAGGTAT,-0.303

# Target: C1orf114
# Test: as above
# Conditions: shRNA
row,Sequence,sensor-assay potency score (higher = more potent)
1,TTCTCCATAATATATCTCCTTA,-0.58
2,TTCTTGATTCTGTAGAAGCTTG,-0.732
3,TTTGTAGTTCTTTCTGTCGAGG,-0.841
4,TTCTAGTGGAGGAACTTCCAAA,-0.899
5,TTTTCCATCTCTCTCTACCAGT,-0.549
6,TTTTCTTTTGCAACCACGCTTT,-0.00106
7,TACTATGTCATTCTCTCTCTTT,-0.145
8,TTCTTGTCCAAAATCATTGGAA,-0.446
9,TTAGCTTCTAGTCGGAGCTGTC,-0.331
10,TTCTTTCATCTGCTCTTCGTGC,-0.834
11,TTGGTTAATATTCTCTTCCTTC,-0.217
12,TAGTAGTGTCTTCTAGTGGAGG,-0.965

# Target: C1orf115
# Test: as above
# Conditions: shRNA
row,Sequence,sensor-assay potency score (higher = more potent)
1,TGACTCTAGTAACATCCTCTTC,-1.03
2,TCTGACTCTAGTAACATCCTCT,0.697
3,TCGTCCGCCGCGCTCGTCCCGC,-1.58
4,TCTAGTAACATCCTCTTCCTCC,0.254
5,TTCAAGTCTGAGATGCTCCAGG,0.617
6,TTCTCTTCCAAATATGCTGTGT,-0.325
7,TACTTCTTCAGCTTCCTCCGGT,0.808

# From the OligoGym collection
